The panel holds about 83,000 compounds, 20% with a hit somewhere; the sample as a whole holds those more often.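 Compound tested at a single concentration for 48 hours in 96-well plates; a percent growth value below 10 was scored as active.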 Unmarked numbers belong to inactive results. The source made the active and inactive calls.
These compounds were tested on UACC-62 melanoma (assay: NCI-60 one-dose screen, 48 h (100 = growth as untreated, 0 = no growth, -100 = all killed)). Conditions: 10 µM unless noted.
Experimental: Growth inhibition of the UACC-62 human tumor cell line is measured as a screen for anti-cancer activity. Cells are grown in 96 well plates and exposed to the test compound for 48 hours. Compounds are tested at a single concentration, which is 10^-5 M for most compounds. The reported endpoint is percent growth (GI% or GIPRCNT), where numbers from 0 - 100% represent growth inhibition, and numbers from -100% - 0 represent cell death. For example, a value of 40 represents 60% growth inhibition. A value of 0 means no net growth occurred over the course of the experiment. A value of -40 indicates 40% of cells at the beginning of the experiment died by the end of the experiment. A value of -100 means all cells are dead at the end of the experiment.
NCI-60 Human Tumor Cell Lines Screen was performed using the standard one-dose NCI protocol, which is described in more detail at https://dtp.cancer.gov/discovery_development/nci-60/default.htm.
Compounds with GIPRCNT values below 10 were considered active. Activity score was based on GIPRCNT using the following formula: […]
Score is 0 for GIPRCNT values of 100 or above, 50 for GIPRCNT values of 0, and 100 for GIPRCNT values of -100.

Row | Structure (SMILES) | growth
1 | COc1ccc(OC)c(/C=C/[C@H]2O[C@@H](C)[C@H](O)[C@@H]2O)c1 | 100%
2 | COc1ccc(/C=C\c2nc3ccccc3s2)cc1OP(=O)(O)O | 41.5%
3 | O=C(c1ccccc1)N1N=C(c2ccc(-n3ccc(C(F)(F)F)n3)cc2)CC1c1ccc[nH]1 (stereo not given) | 89.6%
4 | Cc1[nH]c(C(=O)Nc2ccccc2OCc2cccc(C(=O)NCCN)c2)c(Cl)c1Cl | 92.6%
5 | CN1CCN(C(=O)OCc2nc3c(N4CCOCC4)nc(-c4ccccc4)nc3n2C)CC1 | -95.9% (active)
6 | COc1ccc(Cn2nc(-c3cc(OC)c(OC)c(OC)c3)c3c2CCc2cnoc2-3)cc1OC | 51.1%
7 | CCn1ccnc1C(=O)/C=C/c1ccc(CC(=O)Nc2ccc(F)cc2)cc1 | 55.6%
8 | COc1ccc(C2CC(c3cccc(Nc4ccncc4)c3)=NN2c2ccccc2)cc1 (stereo not given) | 97%
9 | O=C(Nc1ccc2cc3ccc(NC(=O)N4CCCCCC4)cc3nc2c1)N1CCCCCC1 | -66.6% (active)
10 | CC(=O)Nc1ccc(S(=O)(=O)NC2CCCCC2)cc1 | 91.4%
11 | Cc1c(C(=O)NO)sc2ncnc(Nc3ccc(NC(=S)Nc4ccccc4)cc3)c12 | 95%
12 | NC(=S)N/N=C(\c1ccc(Cl)cc1)C1CC1 | 87.3%
13 | CC[C@H](CC[C@@H](C)[C@H]1CC[C@H]2[C@@H]3CC=C4C[C@@H](OCCc5nn[nH]n5)CC[C@]4(C)[C@H]3CC[C@]12C)C(C)C | 118%
14 | Cc1ccc2nc3c(cc2c1)CSc1nnc(-c2ccc[nH]c2=S)n1N3 | 87%
15 | O=C(O)/C=C\C(=O)N1C/C(=C\c2ccccc2Cl)C(=O)/C(=C/c2ccccc2Cl)C1 | -60.3% (active)
16 | COc1ccccc1/C=N/NC1=NC2C(N1)N(C)C(=O)N2C (stereo not given) | 100%
17 | CCCCCCCCOc1ccc(/C=N/Nc2cc(C)nc3ccc(Cl)cc23)cc1 | 91.2%
18 | O=C(Cc1ccc(/C=C/C(=O)c2ncc[nH]2)cc1)Nc1ccc(C(F)(F)F)cc1 | 46.5%
19 | COc1ccc(C(=O)/C=C/c2ccc(OCc3ccccc3)c(OC)c2)cc1OC | 70.8%
20 | c1ccc(CCSc2ncnc3nc[nH]c23)cc1 | 76.9%

Row | Structure (SMILES) | growth
21 | COc1cc(CNC(=O)CCCCC[P+](c2ccccc2)(c2ccccc2)c2ccccc2)c(OC)c2c1OCO2 | 41.8%
22 | Nc1c(C(=O)Nc2ccc(Cl)cc2)cc(-c2nc3ccccc3s2)c(=O)n1NS(=O)(=O)c1ccc(Cl)cc1 | 89.8%
23 | Cc1cc(C(=O)Nc2ncnc3nc[nH]c23)no1 | 97%
24 | O=C(O)C(/C=C/c1ccco1)=N\Nc1nc(-c2ccc(Cl)cc2)cs1 | 57.1%
25 | S=c1[nH]cccc1-c1nnc2n1Nc1nc3ccc(Cl)cc3cc1CS2 | 87.3%
26 | O=C(Nc1nc2ccc(S(=O)(=O)Nc3ccc(C4(C(F)(F)F)CC4)cc3)cc2[nH]1)c1cnccn1 | 40%
27 | COc1cccc2c1C(=O)c1c(O)c3c(c(O)c1C2=O)C[C@@](O)(C(=O)CO)C[C@@H]3O[C@H]1C[C@H](N)[C@@H](O)[C@H](C)O1 | -64.4% (active)
28 | COc1cc(-c2cc(=O)oc3cc(O)ccc23)cc(OC)c1OC | 88.1%
29 | CN1C(=O)N(C)[C@H]2NC(NN)=N[C@H]21 | 101%
30 | CC1(C)CCCN1CCCN1c2ccccc2Sc2ccc(Cl)cc21 | 75.6%
31 | COc1cc(NCC(C)(O)CN(CC(C)C)CC(C)C)c2nc(C)ccc2c1 (stereo not given) | 68.3%
32 | Cc1c(C2=CCCCC2)c2ccccn2c1C(=O)c1cccc(S(=O)(=O)N2CCOCC2)c1 | 77.7%
33 | CCN(CC)CCOC(COc1cc(C)cc(C)c1)COc1cc(C)cc(C)c1 | 46.4%
34 | COc1ccc(-c2nc(SC(C)C)nc(NNC(N)=O)c2C#N)cc1 | 85.8%
35 | Fc1ccc(C2CC(c3cccc(Nc4ccncc4)c3)=NN2c2ccc(Cl)cc2)cc1 (stereo not given) | 99.6%
36 | COc1ccc(/C=C(/c2ccccc2)[N+](=O)[O-])cc1 | -17.6% (active)
37 | CCCCOc1ccc(/C=N/Nc2cc(C)nc3ccc(Cl)cc23)cc1 | 77.8%
38 | CC(C)(C)CC(C)(C)Nc1c(-c2ccc3c(c2)OCO3)nc2cnccn12 | 66%
39 | COc1ccncc1C#Cc1cncc(C(=O)Nc2ccc(CN3CCN(C)CC3)c(C(F)(F)F)c2)c1 | 26.4%
40 | O=C1C(=O)c2c(nc3ncccn23)-c2ccccc21 | -92.8% (active)
